Our source for the growth values is PubChem BioAssay (NCI).

About 83,000 compounds went through this panel and 20% of them were active in at least one assay; those are over-represented in the sample as a whole.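 Step 1: grow cells in 96-well plates. Step 2: add test compound at a single concentration. Step 3: incubate 48 h. Step 4: record percent growth.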 Unmarked numbers belong to inactive results. Activity calls are given as the source filed them.

The subject of the assay is OVCAR-4 ovarian. Kind of assay: NCI-60 one-dose screen, 48 h (100 = growth as untreated, 0 = no growth, -100 = all killed). Conditions: 10 µM unless noted. How it is done: Growth inhibition of the OVCAR-4 human tumor cell line is measured as a screen for anti-cancer activity. Cells are grown in 96 well plates and exposed to the test compound for 48 hours. Compounds are tested at a single concentration, which is 10^-5 M for most compounds. The reported endpoint is percent growth (GI% or GIPRCNT), where numbers from 0 - 100% represent growth inhibition, and numbers from -100% - 0 represent cell death. For example, a value of 40 represents 60% growth inhibition. A value of 0 means no net growth occurred over the course of the experiment. A value of -40 indicates 40% of cells at the beginning of the experiment died by the end of the experiment. A value of -100 means all cells are dead at the end of the experiment.
NCI-60 Human Tumor Cell Lines Screen was performed using the standard one-dose NCI protocol, which is described in more detail at https://dtp.cancer.gov/discovery_development/nci-60/default.htm.
Compounds with GIPRCNT values below 10 were considered active. Activity score was based on GIPRCNT using the following formula: […]
Score is 0 for GIPRCNT values of 100 or above, 50 for GIPRCNT values of 0, and 100 for GIPRCNT values of -100.
As to `C/C(=N\NC(N)=S)c1nc2ccc(Cl)cc2[nH]1`, the growth is 32.3%.

As to `c1ccc(-c2oc3ccccc3c2-c2ccccc2)cc1`, the growth is 96.7%.

Turning to `N#Cc1c(NC(=O)c2ccccc2I)sc2c1CCCC2`, the growth is 79.9%.

As for `CCOC(=O)c1nnn(-c2ccccc2)c1C1=CN(C)CCC1`, the growth is 99.9%.

For the compound `CC1(C)N=C(N)N=C(N)N1c1ccc(Cl)c(Cl)c1`, the growth was 54.5%.

As for `CCCCCCCC/C=C\CCCCCCCC(=O)Oc1cccc2cccnc12`, the growth was 128%.

As to `COc1cccc(-c2nc3sccn3c2-c2ccnc(NCCNS(=O)(=O)c3c(Cl)cccc3Cl)c2)c1`, the growth was 59.7%.

For the compound `CC(C)n1nc(C#Cc2cccc(O)c2)c2c(N)ncnc21`, the growth was -15% (active).

Consider `Oc1ccccc1-c1nc2ccccn2c1NCCN1CCOCC1`, for which the growth was 92.2%.

Take `Clc1cnc(Nc2ccc(OCCN3CCCC3)cc2)nc1NCc1ccco1`: the growth was 51.6%.

Take `CN(C)CCCCNc1ccc(NCCCCN(C)C)c2c1C(=O)c1c(O)ccc(O)c1C2=O`: the growth is 64%.

For `O=S(=O)(NCCNc1cc(-c2c(-c3cccc(O)c3)nc3sccn23)ccn1)c1ccc(Br)cc1`, the growth was 43.1%.

For the compound `C=C1C(=O)O[C@H]2[C@H]1CC/C(C(=O)NCCCCCCCCNC(=O)/C1=C/CC[C@@]3(C)O[C@H]3[C@H]3OC(=O)C(=C)[C@@H]3CC1)=C\CC[C@@]1(C)O[C@@H]21`, the growth was 73.1%.

For `CC(C)(O)c1cccc(F)c1`, the growth was 112%.

On to `NC(N)=N/N=C/c1ccc(Br)cc1`, for which the growth is 51.8%.

`CC(/C=N/NC(=O)c1cc(-c2ccco2)[nH]n1)=C\c1ccccc1`: the growth was 99.6%.

`O=C1/C(=C/c2ccc([N+](=O)[O-])cc2)COc2ccc(O)c(O)c21`: the growth is 6.56% (active).

In the case of `COc1cc2c(cc1OC)-c1ccc3cc4c(cc3c1N(CCCN(C)C)C2)OCO4`, the growth was 52.4%.

Take `Clc1ccc(-c2nc(NCCc3ccccc3)nc3c(NCCc4ccccc4)cnn23)cc1`: the growth is 7.73% (active).

Turning to `CCCCCCCCn1cc(C2=C(c3coc4ccc(OC)cc34)C(=O)NC2=O)c2ccccc21`, the growth was 106%.

On to `COc1ccc(N=c2nc3sc4cc(Cl)ccc4n3c(N)c2C#N)cc1`, for which the growth was 55.6%.

Consider `CCCCn1c(=O)[nH]c(N)c(C(c2ccc(F)cc2)c2c(N)[nH]c(=O)n(CCCC)c2=O)c1=O`, for which the growth is 64.6%.

Consider `c1ccc2c(c1)nc(-n1ccnc1)c1nc3ccccc3n12`, for which the growth is 68%.

`CC(C)(C)c1ccc(C(=O)Nc2sc3c(c2C(N)=O)CCC(=O)C3)cc1`: the growth was -91.1% (active).

Consider `NS(=O)(=O)c1cnccc1-n1ccc(=O)c(S(N)(=O)=O)c1`, for which the growth was 95.2%.

With `O=C1c2cccc3c(-c4ccc(-c5nc6c7ccccc7c7ccccc7c6[nH]5)cc4)ccc(c23)C(=O)N1CCN1CCNCC1`, the growth was -23.2% (active).

Take `COc1ccc(/C=C2\COc3ccc(O)cc3C2=O)c(OC)c1`: the growth was 96.1%.

`CN(C)c1ccc(C#Cc2c(F)cccc2Cl)cc1`: the growth was 72%.

As for `Cn1cc(-c2ccc3ncc(-c4ccc(CC(=O)Nc5cc(C(C)(C)C)nn5C)cc4)cc3c2)cn1`, the growth was -21.8% [30 µM] (active).

`Cc1cc(=O)[nH]c(N/N=C/c2cc(Br)ccc2O)n1`: the growth was 7.34% (active).

For the compound `O[C@H]1CO[C@H]2[C@@H]1OC[C@@H]2Oc1ccc(Nc2nc(Nc3ccc(F)c(Cl)c3)ncc2F)cc1Cl`, the growth is 96.9%.

On to `CCNCCNc1cc(-c2ccc(F)cc2)c(C#N)c2nc3ccccc3n12`, for which the growth is 31%.

As for `CCn1c(Sc2nnc(NC(C)=O)s2)nc2c1c(=O)n(C)c(=O)n2C`, the growth was 101%.

For the compound `CCOC(=O)c1cnn2c(-c3ccc(Cl)cc3)nc(NCc3ccccc3)nc12`, the growth is 5.61% (active).

Regarding `O=C1NCC(=O)N(Cc2ccco2)[C@H]1Cc1ccccc1`, the growth is 103%.

For the compound `Cc1csc(NC(=O)c2sc3nc(-c4cccs4)ccc3c2N)n1`, the growth was 114%.

As to `C=C(Cl)COC(=O)C(C)(C)O`, the growth is 93.3%.

On to `c1ccc([P+](CCCc2n(Cc3ccc4ccccc4c3)c3ccccc3[n+]2Cc2ccc3ccccc3c2)(c2ccccc2)c2ccccc2)cc1`, for which the growth was 74.4%.

Consider `CCCn1nc(-c2ccccc2)c2c(-c3ccccc3)onc2c1=O`, for which the growth is 79.7%.

As for `c1ccc2[nH]c(SSc3nc4ncncc4[nH]3)nc2c1`, the growth was 33.9%.
